Rows were chosen to be rich in hits. Some 3% of all compounds tested hit in one or more screens of this group.
C8 TRAIL sens: sensitizes caspase-8 expressing cells to TRAIL | NB7+C8 cells + TRAIL, ATPlite viability luminescence | inhibition (viability loss, TRAIL sensitization), % at 10 µM | 1% of 360,000 active | AID 624354;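 active = compounds causing at least 50% loss of cell viability in the single-dose screen, relative to plate controls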
SENP8 block-1: SENP8 (human) protease inhibition | Q96LD8 | 0.64% of 360,000 active | AID 602440 | recombinant SENP8, Nedd8 substrate fluorescence | inhibition, % at 20 µM; in the data active = inhibition mostly above about 40%, no sharp cut-off; inactive = mostly below about 27%
SENP7 inh: inhibitors of human SENP7 protease. Q9BQF6. recombinant SENP7, Z-RLRGG-aminoluciferin luminescence, 40 min. inhibition, % at 5 µM. 1.5% of 330,000 active. AID 434973;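 active = inhibition above about 50% at the single test dose, limit read from the data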
SENP6 inh: SENP6 protease inhibition. Q9GZR1. Recombinant SENP6 catalytic domain, aminoluciferin luminescence. inhibition, % at 10 µM. 1.8% of 330,000 active;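 active = inhibition above about 50% at the single tested dose, limit read from the data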
Target sequence (Q9GZR1 628-1112 limits assumed): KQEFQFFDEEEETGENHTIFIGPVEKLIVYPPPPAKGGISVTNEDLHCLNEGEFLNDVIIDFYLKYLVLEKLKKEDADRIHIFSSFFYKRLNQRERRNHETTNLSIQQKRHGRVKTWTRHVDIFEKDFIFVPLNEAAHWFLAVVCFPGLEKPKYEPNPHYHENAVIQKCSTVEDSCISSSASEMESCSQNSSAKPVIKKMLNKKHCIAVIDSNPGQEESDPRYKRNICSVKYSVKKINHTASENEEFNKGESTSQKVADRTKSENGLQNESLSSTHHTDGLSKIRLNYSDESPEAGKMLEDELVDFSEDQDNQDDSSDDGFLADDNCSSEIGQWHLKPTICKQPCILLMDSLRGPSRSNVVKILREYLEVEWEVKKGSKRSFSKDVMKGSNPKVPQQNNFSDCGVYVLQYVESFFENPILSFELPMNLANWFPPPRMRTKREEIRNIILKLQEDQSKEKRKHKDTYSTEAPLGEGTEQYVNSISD
SENP8 block-2: inhibitors of human SENP8 protease; inhibition, % at 10 µM; Q96LD8; 1.2% of 330,000 active; AID 2540; purified SENP8, Z-RLRGG-aminoluciferin cleavage, luminescence; in the data active = inhibition above about 50%
PPC-1+TRAIL kill: compounds killing PPC-1 cancer cells with TRAIL present (potentiator screen, no TRAIL-free arm) | PPC-1 cells + TRAIL, ATPLite viability luminescence | cell killing (% activity), % at 4 µM or 5 µM | 0.41% of 220,000 active | AID 1443;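 active = cell killing above 50% in the first pass at 4 µM, then a duplicate retest at 5 µM averaging 50% or more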
SENP8 conf: confirmation of human SENP8 protease inhibitors | 40% of 6,200 active | AID 488912 | inhibition, % at 12.5 µM | shares compounds with SENP7 inh | Recombinant SENP8, Z-RLRGG-aminoluciferin luminescence, 60 min;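 active = mean inhibition across replicates above about 50%, limit read from the data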
SENP6 confirm: confirmation of human SENP6 protease inhibitors; shares compounds with SENP7 inh; recombinant SENP6, Z-RLRGG-aminoluciferin luminescence; inhibition, % at 12.5 µM; 58% of 6,200 active; AID 488915
SENP7 conf: human SENP7 inhibition, confirmed; recombinant SENP7, Z-RLRGG-aminoluciferin luminescence, 40 min; inhibition, % at 12.5 µM; shares compounds with SENP7 inh; 69% of 6,200 active; AID 488917
Casp3 select: selectivity test for SENP inhibitors: human caspase-3 inhibition | shares compounds with SENP7 inh | purified caspase-3, Z-DEVD-aminoluciferin luminescence, 60 min | inhibition, % at 12.5 µM | 60% of 6,200 active;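 active = mean inhibition above about 50%, limit read from the data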
SENP luc ctr: luminescence interference (SENP counter-screen) | shares compounds with SENP7 inh | Pre-incubated SENP8/Z-RLRGG-aminoluciferin, luciferase luminescence interference | inhibition, % at 12.5 µM | 39% of 6,200 active;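 active = mean inhibition above about 50% when retested at one dose, limit read from the data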
Large screens that a line does not name were inactive (follow-up assays come after a bar, where shown).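 Rule for the calls, unless noted: active = mean inhibition above about 50% in the one-dose retest (limit read from the data); inactive = the rest.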

Cc1csc2nc(CSc3nc4ccccc4o3)c(Br)n12	SENP6 inh 56 | SENP8 conf inactive | SENP6 confirm inactive | SENP7 conf 55 | Casp3 select inactive | SENP luc ctr inactive
N/C(=N\O)c1ccccc1N1CCCCC1	none
CC1(C)CC(=O)C2=C(C1)OC(N)=C(C#N)C2c1ccccc1[N+](=O)[O-] (configuration not stated)	none
COc1ccc(N=Cc2sc3ccccc3c2Cl)cc1	SENP7 inh 58 | SENP8 conf inactive | SENP6 confirm inactive | SENP7 conf inactive | Casp3 select inactive | SENP luc ctr inactive
Cc1ccc(C(=O)OCC(=O)c2ccc(Cl)s2)s1	SENP6 inh 53.7 | SENP8 conf 51.7 | SENP6 confirm inactive | SENP7 conf 80.1 | Casp3 select inactive | SENP luc ctr inactive
CCCCCCn1ccc(=N)cc1	none
CC(C)=NNc1cnnc2ccc([N+](=O)[O-])cc12	none (no result: SENP7 inh, SENP6 inh, SENP8 block-2, PPC-1+TRAIL kill)
CCCNC(=O)C1(C)CCCN(CCC(=O)c2ccccc2)C1 (configuration not stated)	none (no result: SENP7 inh, SENP6 inh, SENP8 block-2, PPC-1+TRAIL kill)
C=CCN(Cc1cn(C)nc1-c1cccc(Cl)c1)C1CCS(=O)(=O)C1 (configuration not stated)	none
Cc1ccc(C=C2SC(=S)N(CCCC(=O)Nc3cccc(C(=O)O)c3)C2=O)cc1	none (no result: SENP7 inh, SENP6 inh, SENP8 block-2, PPC-1+TRAIL kill)
COc1ccccc1NC(=S)NNC(=O)c1ccc(Cl)cc1Cl	SENP7 inh 54.2, SENP6 inh 71.8 | SENP8 conf inactive | SENP6 confirm inactive | SENP7 conf inactive | Casp3 select inactive | SENP luc ctr inactive
Cc1ccc(N=C/C(C(=O)C(F)(F)F)=C(\O)c2ccco2)cc1Cl	SENP7 inh 59, SENP6 inh 68 | SENP8 conf inactive | SENP6 confirm inactive | SENP7 conf inactive | Casp3 select inactive | SENP luc ctr 54
CCCN(CC(=O)Nc1ccccc1C)C(=O)COc1c(C)cccc1C	none (no result: PPC-1+TRAIL kill)
O=C(O)c1ccccc1N/N=C/c1cc(Br)cc(Br)c1O	SENP6 inh 102, SENP8 block-2 92 | SENP8 conf 94 | SENP6 confirm 98 | SENP7 conf 97 | Casp3 select 70 | SENP luc ctr inactive
CCOc1cccc(C(=O)Nc2ccc(NC(=O)c3ccccc3)c(C)c2)c1	SENP7 inh 78.1, SENP6 inh 78.0, SENP8 block-2 77.1 (no result: PPC-1+TRAIL kill) | SENP8 conf inactive | SENP6 confirm inactive | SENP7 conf inactive | Casp3 select 86.5 | SENP luc ctr inactive
COc1cc(Br)cc(Br)c1OCC(=O)N/N=C/c1c(C)n(C)n(-c2ccccc2)c1=O	none (no result: PPC-1+TRAIL kill)
Cc1[nH]n(-c2ccc([N+](=O)[O-])cc2)c(=O)c1C=NCCN1CCN(C(=O)C(C)C)CC1	SENP7 inh 78.4, SENP6 inh 85.5, SENP8 block-2 62.0 | SENP8 conf inactive | SENP6 confirm inactive | SENP7 conf inactive | Casp3 select inactive | SENP luc ctr inactive
COCCNC(=O)C1CCCN(C(=O)COc2ccc(C(C)(C)C)cc2)CC1 (configuration not stated)	none (no result: SENP7 inh, SENP6 inh, SENP8 block-2, PPC-1+TRAIL kill)
C(/C=C/c1ccccc1)=N/N1CCN(c2ccccc2)CC1	SENP7 inh 61 | SENP8 conf inactive | SENP6 confirm inactive | SENP7 conf inactive | Casp3 select inactive | SENP luc ctr inactive
Nn1c(Nc2ccccc2)nc2ccccc21	SENP6 inh 67 | SENP8 conf 51 | SENP6 confirm inactive | SENP7 conf 81 | Casp3 select 73 | SENP luc ctr 59
Cc1oc(-c2ccccc2F)nc1CS(=O)(=O)CC(=O)NCc1ccccc1Cl	none (no result: PPC-1+TRAIL kill)

Screens as filed in PubChem.
